“And” between values parts separate entries of the source, which are not always exact repeats. Identical values can stand only once. Records with an inconclusive call do not appear. The source made the active and inactive calls. Rule for the calls: active = hit-call score of the fitted dose curve at least 0.9, where 1 is the maximum; inconclusive = response in the unintended direction; inactive = score below 0.9.
Assay: IUF_NPC2-5_cytotoxicity_72hr: Cytotoxicity Assessment at 72 hours in the Leibniz Research Institute for Environmental Medicine (IUF) Neural Progenitor Cell Migration and Differentiation Assay for Cytotoxicity (NPC2-5) (AID 2284306);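 note: LDH release into supernatant measured by resorufin fluorescence marking membrane damage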
Protocol: IUF_NPC2-5 is a cell-based, multiplexed assay that uses hNPC, a human primary neural progenitor cells, with measurements taken at 72 or 120 hours after chemical dosing in a 96-well plate. Human neural progenitor cells (hNPC) are generated from human fetal brain cortex at gestational week (GW) 16-19. In the neural progenitor cell migration and differentiation assay (NPC2-5), hNPCs grown as spheres are plated on an extracellular matrix and migrate and differentiate out of the sphere core. The processes radial glia migration, neuronal and oligodendrocyte migration as well as neuronal differentiation, neuronal morphology and oligodendrocyte differentiation are studied using automated phase contrast imaging and automated fluorescence imaging in combination with high content image analysis. In parallel, the cell viability is assessed using an alamar blue viability assay and the cytotoxicity using a lactate dehydrogenase dependent membrane integrity assay.IUF_NPC2-5_cytotoxicity_72hr is one of 12 assay components measured from the IUF_NPC2-5 assay. It is designed to measure the cytotoxicity at 72 hr as assessed by membrane integrity related to the LDH dependent reduction of resazurin to resorufin in the supernatant of each well. The cytotoxicity is measured as fluorescence signal (relative fluorescence unit) in a multiplate reader. Data from the IUF_NPC2-5_cytotoxicity_72hr component was analyzed at the endpoint IUF_NPC2-5_cytotoxicity_72hr in the positive analysis fitting direction relative to the dynamic range and baseline of activity. Using a type of viability reporter, gain-of-signal activity can be used to understand cytotoxicity effects.
Culture protocol: After the cell expansion period the cells are cultured for up to four weeks in which they are passaged every week as described in 3.6. Between one to three days after passaging spheres at a size of 0.3 mm are picked for the test method. For the assessment of neural progenitor cell migration and differentiation, the spheres are plated on poly-D-lysine/laminin coated 96-well flat bottom plates in differentiation medium (N2) to initiate migration and differentiation. Thereby one 0.3 mm big sphere is plated in the middle of a well. The differentiation medium consists of DMEM and Ham's F12 at a ratio of 3 to 1 supplemented with 1% N2 and 1% penicillin and streptomycin. Within 5 days NPCs radially migrate out of the sphere core and differentiate into radial glia cells (nestin positive), neurons (TUBB3 positive), oligodendrocytes (O4 positive) and astrocytes (GFAP positive). Cultivation during the test method is performed at 37C and 5% CO2 at a ph of 7.2-7.6.Exposure: 0.3 mm big hNPC are plated in the already prepared test conditions. Exposure starts at day 0 of differentiation and is continued over five days of differentiation until the experiment is terminated. Cells are fed with fresh medium at day 3 of differentiation. Therefore, half of the test condition solution (e.g. solvent control or compound dilution) is replaced by freshly prepared test condition solution.Test Method: Migration distance and cytotoxicity is determined after 72 hours based on brightfield images of each well. The assay is terminated by the assessment of cell viability and cytotoxicity as well as cell fixation after 120 h. Immunocytochemistry is performed for Hoechst positive nuclei, TUBB3 positive neurons and O4 positive oligodendrocytes. On the ICC images, migration after 120 hours, neuronal and oligodendrocyte number, neuronal morphology and neuron/oligodendrocyte specific migration is assessed. immunocytochemical staining (ICC) generates an image for each sphere. The plates are scanned using an automated high content imaging device and all nuclei and their positions are determined automatically based on their intensity and size. Images are imported to the Omnisphero software to run the image analysis that measures the following endpoints. […]
For `CC[C@H](C)[C@H]1O[C@]2(C=C[C@@H]1C)C[C@@H]1C[C@@H](C/C=C(\C)[C@@H](O[C@H]3C[C@H](OC)[C@@H](O[C@H]4C[C@H](OC)[C@@H](NC)[C@H](C)O4)[C@H](C)O3)[C@@H](C)/C=C/C=C3\CO[C@@H]4[C@H](O)C(C)=C[C@@H](C(=O)O1)[C@]34O)O2`, the AC50 was 1.88 µM (active) and 4.62 µM (active).
In the case of `COP(=O)(NC(C)=O)SC` (centres undefined), the outcome is reported as “inactive”.
In the case of `S=C1NCCN1`, the outcome is reported as “inactive”.
With `CCOC(=O)CC(SP(=O)(OC)OC)C(=O)OCC` (centres undefined) the outcome was “inactive”.
In the case of `CC1=NNC(=O)N(/N=C/c2cccnc2)C1`, the outcome is reported as “inactive”.
For `CCCCSP(=O)(SCCCC)SCCCC`, the outcome was “inactive”.
With `CCOP(=S)(Oc1cnc(C(C)(C)C)nc1)OC(C)C` (centres undefined) the outcome was “inactive”.
For `O=[N+]([O-])c1cc(C(F)(F)F)c(Cl)c([N+](=O)[O-])c1Nc1ncc(C(F)(F)F)cc1Cl`, the AC50 was 3.71 µM (active).
For `CC(=NC#N)N(C)Cc1ccc(Cl)nc1`, the outcome was “inactive”.
In the case of `CCOP(=O)(OCC)Oc1cc(C)nc(C(C)C)n1`, the outcome is reported as “inactive”.
With `CCOP(=S)(OCC)OC(Cl)C(Cl)(Cl)Cl` (centres undefined) the outcome was “inactive”.
With `CN1COCN(Cc2cnc(Cl)s2)C1=N[N+](=O)[O-]` the outcome was “inactive”.
With `COP(=O)(OC)C(O)C(Cl)(Cl)Cl` (centres undefined) the outcome was “inactive”.
For `CCOP(=S)(OCC)Oc1cc(C)nc(C(C)C)n1`, the outcome was “inactive”.
With `CCCSP(=O)(OCC)SCCC` the outcome was “inactive”.
With `C[N+]1(C)CCCCC1` the outcome was “inactive”.
For `CC(C)N(C(=O)SCC(Cl)=C(Cl)Cl)C(C)C`, the outcome was “inactive”.
For `CSC1=N[C@@](C)(c2ccccc2)C(=O)N1Nc1ccccc1`, the outcome was “inactive”.
In the case of `CCOP(=O)(NC(C)C)Oc1ccc(SC)c(C)c1` (centres undefined), the outcome is reported as “inactive”.
In the case of `CCOP(=S)(OCC)SCCSCC`, the outcome is reported as “inactive”.
In the case of `CON=C(C(=O)OC)c1ccccc1CON=C(C)c1cccc(C(F)(F)F)c1`, the outcome is reported as “inactive”.
With `C=C(C)[C@H]1Cc2c(ccc3c2O[C@@H]2COc4cc(OC)c(OC)cc4[C@@H]2C3=O)O1` the outcome was “inactive”.
In the case of `CN(C)[C@@H]1C(=O)C(C(N)=O)=C(O)[C@@]2(O)C(=O)C3=C(O)c4c(O)cccc4[C@@](C)(O)[C@H]3[C@H](O)[C@@H]12`, the outcome is reported as “inactive”.
In the case of `COP(=O)(OC)OC(Br)C(Cl)(Cl)Br` (centres undefined), the outcome is reported as “inactive”.
